Our source for the growth inhibition and inhibition values is PubChem BioAssay.

Structures are written as SMILES. Unmarked numbers belong to inactive results. Activity calls are given as the source filed them.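 How the source made its calls, unless noted: active means inhibition above 50%; inactive means the rest.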

The term inhibition denotes the relative decrease from the control value, in per cent.

The first test can be described thus: antimalarial activity against Dd2 strain (AID 2302;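 active means growth inhibition above 50% at the single 2 µM test dose, taken to imply half-maximal potency below 2 µM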;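 further: 0% = DMSO untreated growth and 100% = chloroquine plus artemisinin killed control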). Particulars: P. falciparum Dd2 in RBCs, LDH growth readout, 72 h; at 2 µM; stronger effect = higher value.
Take `CC(C)Nc1nc(NCCc2cnc[nH]2)nc(NCc2ccc(Cl)c(Cl)c2)n1`: the growth inhibition is -1%.
Same read-out and setting: in the case of `COC(=O)Nc1nc2cc3c(cc2s1)OCCO3` it was -1%.
`C[C@@H](CC1CCCCC1)OC(=O)N[C@H]1CCN(C#N)C1`: the growth inhibition was 83% (active).
Still for that read-out and setting: then `Cc1cc(NC(=O)Nc2cccc(Cl)c2Cl)c2ccccc2n1`, with 25%.
Same read-out and setting: in the case of `CC(CN(C)C)C(=O)Nc1cccc(-c2ccc(-c3nc4ccccc4[nH]3)cc2)c1` (stereo unspecified) it was 25%.
In the case of `O=S(=O)(NCCN1CCCC1)c1ccc(-c2cccc(CNC3Cc4ccccc4C3)c2)cc1F`, the growth inhibition is 62% (active).
Still for that read-out and setting: then `O=C(Nc1ccc2c(c1)CCC2)c1cnc(N2CCN(c3ccncc3)CC2)c(Cl)c1`, with 48%; and `O=C(NCC1CCC1)c1cnc(Nc2cccc(Cl)c2)nc1N1CCC1`, with 75% (active); and `COc1cc2ncnc(Nc3ccc4nc(-c5ccccc5)[nH]c4c3)c2cc1OC`, with 32%.
On the same count and under the same terms, then `O=C(/C=C/c1ccc(Cl)c(Cl)c1)NCCCCCCN1CCN(C(=O)Nc2ccc(Cl)c(C(F)(F)F)c2)CC1`, with 43%; and `CCCCCn1c(Sc2ccc(C#N)c([N+](=O)[O-])c2)nnc1-c1cccc(Cl)c1`, with 75% (active).
On the same count and under the same terms, in the case of `OC(c1cc(C(F)(F)F)nc2c(F)cccc12)C1CCCCN1` (stereo unspecified) it was 74% (active); in that of `O=C(NCCCCN1CCN(c2cccc3ccccc23)CC1)c1ccc(NC(=O)c2ccc(Cl)cc2)cc1`, 64% (active); in that of `Cc1[nH]c(C)c(-c2ccc(-c3ccc(F)cc3)nc2)c(=O)c1Br`, 96% (active).
On to `CCN(CC)c1ccccc1CNC(=O)c1cc(Cl)c(N)cc1OC`, for which the growth inhibition was 94% (active).
Still for that read-out and setting: in the case of `O=C(Nc1cccc(C(F)(F)F)c1)Nc1ccc(Cl)c(C(F)(F)F)c1` it was 99% (active); in that of `Cc1cc(F)ccc1-c1nc(NCCCN2CCCC2=O)nc2c1ccc(=O)n2-c1c(F)cccc1F`, 80% (active).
On the same count and under the same terms, in the case of `COc1ccc(N2CCN(CCCC/C=C/c3ccc(NC(=O)c4cc(Cl)cc(Cl)c4)cc3)CC2)c(OC)c1` it was 39%; in that of `Nc1cccc(CNCc2ccc(-c3cccc(-c4nc5ccc(C(F)(F)F)cc5[nH]4)c3)cc2)c1`, 100% (active); in that of `CNCc1ccc2nc(-c3coc(Cc4cc(Cl)ccc4OCC(C)C)n3)[nH]c2c1`, 95% (active).
On the same count and under the same terms, in the case of `COc1ccc(-c2ccc(CNCc3ccccc3)cc2)cc1S(=O)(=O)NCCN1CCCC1` it was 76% (active).
Regarding `O=C(Nc1cccc(CN2CCCN(Cc3ccc(O)cc3)CC2)c1)c1cccc(F)c1`, the growth inhibition was 4%.
For `CCOc1cc(C(=O)NCCN2CCCCC2)ccc1-c1nc2ccc(Cl)cc2[nH]1`, the growth inhibition is 8%.
On the same count and under the same terms, in the case of `CCCCSc1nc2c(c(=O)n1Cc1ccco1)C1(CCCCC1)Cc1ccccc1-2` it was 78% (active); in that of `CS(=O)(=O)N(c1ccccc1)c1cc(C(=O)N[C@@H](Cc2ccccc2)[C@H](O)CNC2CCCCC2)cc(N2CCCC2=O)c1`, 97% (active); in that of `COc1ccc2ncc(F)c(CCN3C[C@@H]4CCC[C@]4(CNCc4ccc5c(n4)NC(=O)CS5)C3)c2n1`, 28%.

A further test is described as follows: HepG2 cytotoxicity, primary screen, cytotoxicity control for P. falciparum antimalarial project, cell-based, ATP luminescence (AID 2303).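 Further: 0% = DMSO wells and 100% = digitonin-killed cells.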 Particulars: HepG2 viability, 24-48 h, at 10 µM, stronger effect = higher value.
In the case of `O=C(Nc1cccc(OC2CCN(Cc3ccccc3)CC2)c1)Nc1cccc([N+](=O)[O-])c1`, the inhibition was 10%.
Consider `CCCNCc1ccc(-c2ccc(CN(Cc3cnc(C)cn3)C(=O)/C=C/c3ccccc3C)cc2)nc1`, for which the inhibition was 7%.
The same measure, in the same setting: then `COc1ccc(CN2CCCC(OC(c3ccc(F)cc3)c3ccc(F)cc3)C2)c(O)c1` (stereo unspecified), with 16%.
The same measure, in the same setting: in the case of `Cc1cc(N[C@@H](Cc2ccccc2)C(=O)NC2CCCC2)nc(NCC2CCCCC2)n1` it was 18%; in that of `N=C(N)c1ccc(Oc2ccc(C(=N)N)cc2)cc1`, 18%.
The same measure, in the same setting: then `COc1cccc2c(NCc3ccccc3)nc(NCCCN3CCCCC3C)nc12` (stereo unspecified), with 20%; and `CCNc1cc(C(=O)N[C@@H](Cc2ccccc2)[C@H](O)CNCc2cc(OC)cc(OC)c2)cc(N2CCCC2=O)c1`, with -7%; and `CS(=O)(=O)c1ccc(-c2nc(NCC3CCCCC3)cc(C(F)(F)F)n2)cc1`, with -9%.
On to `CC(=NN=C(N)N)C(=O)Nc1ccc(Cl)c(Cl)c1`, for which the inhibition is -3%.
The same measure, in the same setting: then `Cc1[nH]c2ccc(O)cc2c1C1CCN(CCCCCNC(=O)/C=C/c2ccc(Cl)c(Cl)c2)CC1`, with 33%; and `O=C(Nc1ccccc1Cl)N(Cc1cc(Cl)cc(Cl)c1)CC(O)COc1ccc(Cl)c(F)c1` (stereo unspecified), with 0%.
The same measure, in the same setting: then `CO/C(=C\C=C\c1cc2cc(Cl)c(Cl)cc2[nH]1)C(=O)NCCCNC12CC3CC(CC(C3)C1)C2`, with 29%; and `COc1ccc2[nH]c(C(=O)Nc3cccc(-c4ccc(CN(C)C)cc4)c3)cc2c1`, with 23%; and `Brc1cc(Br)c2c(c1)C(NCCCNC1CCNc3c(Br)cc(Br)cc31)CCN2` (stereo unspecified), with 18%.
Same read-out and setting: then `CC(C)Nc1nc(NCCc2cnc[nH]2)nc(NCc2ccc(Cl)c(Cl)c2)n1`, with -3%; and `COC(=O)Nc1nc2cc3c(cc2s1)OCCO3`, with -12%.
As for `C[C@@H](CC1CCCCC1)OC(=O)N[C@H]1CCN(C#N)C1`, the inhibition is 7%.
On the same count and under the same terms, then `Cc1cc(NC(=O)Nc2cccc(Cl)c2Cl)c2ccccc2n1`, with -5%.
In the case of `CC(CN(C)C)C(=O)Nc1cccc(-c2ccc(-c3nc4ccccc4[nH]3)cc2)c1` (stereo unspecified), the inhibition is 1%.
Same read-out and setting: in the case of `O=S(=O)(NCCN1CCCC1)c1ccc(-c2cccc(CNC3Cc4ccccc4C3)c2)cc1F` it was 41%; in that of `O=C(Nc1ccc2c(c1)CCC2)c1cnc(N2CCN(c3ccncc3)CC2)c(Cl)c1`, 33%; in that of `O=C(NCC1CCC1)c1cnc(Nc2cccc(Cl)c2)nc1N1CCC1`, 21%.
The same measure, in the same setting: in the case of `COc1cc2ncnc(Nc3ccc4nc(-c5ccccc5)[nH]c4c3)c2cc1OC` it was 15%.
In the case of `O=C(/C=C/c1ccc(Cl)c(Cl)c1)NCCCCCCN1CCN(C(=O)Nc2ccc(Cl)c(C(F)(F)F)c2)CC1`, the inhibition was 47%.
On the same count and under the same terms, in the case of `CCCCCn1c(Sc2ccc(C#N)c([N+](=O)[O-])c2)nnc1-c1cccc(Cl)c1` it was 4%; in that of `OC(c1cc(C(F)(F)F)nc2c(F)cccc12)C1CCCCN1` (stereo unspecified), -4%.
`O=C(NCCCCN1CCN(c2cccc3ccccc23)CC1)c1ccc(NC(=O)c2ccc(Cl)cc2)cc1`: the inhibition was 38%.
Still for that read-out and setting: then `Cc1[nH]c(C)c(-c2ccc(-c3ccc(F)cc3)nc2)c(=O)c1Br`, with 15%; and `CCN(CC)c1ccccc1CNC(=O)c1cc(Cl)c(N)cc1OC`, with 6%.
As to `O=C(Nc1cccc(C(F)(F)F)c1)Nc1ccc(Cl)c(C(F)(F)F)c1`, the inhibition was -4%.
Turning to `Cc1cc(F)ccc1-c1nc(NCCCN2CCCC2=O)nc2c1ccc(=O)n2-c1c(F)cccc1F`, the inhibition is -7%.
Still for that read-out and setting: then `COc1ccc(N2CCN(CCCC/C=C/c3ccc(NC(=O)c4cc(Cl)cc(Cl)c4)cc3)CC2)c(OC)c1`, with 20%; and `Nc1cccc(CNCc2ccc(-c3cccc(-c4nc5ccc(C(F)(F)F)cc5[nH]4)c3)cc2)c1`, with 60% (active).
`CNCc1ccc2nc(-c3coc(Cc4cc(Cl)ccc4OCC(C)C)n3)[nH]c2c1`: the inhibition is 34%.
As for `COc1ccc(-c2ccc(CNCc3ccccc3)cc2)cc1S(=O)(=O)NCCN1CCCC1`, the inhibition was 36%.
Still for that read-out and setting: in the case of `O=C(Nc1cccc(CN2CCCN(Cc3ccc(O)cc3)CC2)c1)c1cccc(F)c1` it was 22%; in that of `CCOc1cc(C(=O)NCCN2CCCCC2)ccc1-c1nc2ccc(Cl)cc2[nH]1`, 4%; in that of `CCCCSc1nc2c(c(=O)n1Cc1ccco1)C1(CCCCC1)Cc1ccccc1-2`, 13%.
Consider `CS(=O)(=O)N(c1ccccc1)c1cc(C(=O)N[C@@H](Cc2ccccc2)[C@H](O)CNC2CCCCC2)cc(N2CCCC2=O)c1`, for which the inhibition was 8%.
Same read-out and setting: in the case of `COc1ccc2ncc(F)c(CCN3C[C@@H]4CCC[C@]4(CNCc4ccc5c(n4)NC(=O)CS5)C3)c2n1` it was 18%.
